# In PubChem BioAssay:
# The source made the active and inactive calls. The rule behind the calls is not given here.
# Target: Pantothenate synthetase (Mycobacterium tuberculosis (strain ATCC 25618 / H37Rv)) (UniProt P9WIL5)
# Experiment: Coupled enzyme confirmation of inhibitors against recombinant Mtb PanC (AID 375);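 note: 0% = full reaction with vehicle and 100% = no enzyme background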
# Details: coupled enzyme assay; at 10 µM, stronger effect = higher value
# Chain of Pantothenate synthetase (Mycobacterium tuberculosis (strain ATCC 25618 / H37Rv)) (P9WIL5 whole entry, looked up): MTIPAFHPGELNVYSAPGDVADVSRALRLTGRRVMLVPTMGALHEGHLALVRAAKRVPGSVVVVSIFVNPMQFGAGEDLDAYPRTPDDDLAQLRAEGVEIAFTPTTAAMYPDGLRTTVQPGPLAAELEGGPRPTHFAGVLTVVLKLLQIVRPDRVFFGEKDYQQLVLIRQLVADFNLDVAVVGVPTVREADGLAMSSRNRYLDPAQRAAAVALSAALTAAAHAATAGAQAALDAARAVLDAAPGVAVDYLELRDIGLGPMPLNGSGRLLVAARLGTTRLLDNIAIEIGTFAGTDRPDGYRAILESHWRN
row,SMILES,inhibition
1,COC(=O)CSc1ncccc1-c1nc2ccccc2[nH]1,0% (inactive)
2,CC(C)c1ccc(-c2nc(N3CCOCC3)[nH]c(=O)c2C#N)cc1,7% (inactive)
3,CCOC(OCC)P(=O)(C(C)C)C(C)C,0% (inactive)
4,O=C(NCC(=O)N(CCc1ccccc1)C(C(=O)NC1CCCC1)c1cccnc1)c1ccco1 (stereo not given),3% (inactive)
5,Cc1occc1-c1nnc(SCC(=O)N2CCc3ccccc32)o1,0% (inactive)
6,Cn1cnc2c1c(=O)[nH]c(=O)n2C,0% (inactive)
7,COc1ccc(C2CC(=O)C(C=NCCN3CCOCC3)=C(O)C2)cc1 (stereo not given),0% (inactive)
8,CC1Oc2ccccc2N(Cc2ccccc2Cl)C1=O (stereo not given),9% (inactive)
9,c1ccc(-c2n[nH]c3ccccc23)cc1,0% (inactive)
10,COC(=O)c1cc(=O)n2c(-c3ccc(OC)cc3)csc2n1,3% (inactive)
11,COc1ccc(Cl)cc1C(=O)NCCc1ccc(S(=O)(=O)NC(=O)NC2CCCCC2)cc1,0% (inactive)
12,CCOc1cccc2cc(C(=O)N3CCN(C/C=C/c4ccccc4)CC3)c(=O)oc12,0% (inactive)
13,O=C(Nc1cccc(NC(=O)c2ccco2)c1)c1ccc2c(c1)OCO2,0% (inactive)
14,Cn1c(=O)c(=O)n(C)c2cc(S(=O)(=O)CCC(=O)N3CCOCC3)ccc21,0% (inactive)
15,CN(C)CCCNC(=O)c1ccc(CN(c2ccccc2)S(C)(=O)=O)cc1,0% (inactive)
16,Cc1sc2ncn3ncnc3c2c1C,0% (inactive)
17,CSc1nnc2c3ccccc3n(CCc3ccccc3)c2n1,0% (inactive)
18,Cn1c(SCC(=O)Nc2ccc3c(c2)OCO3)nnc1-c1cnccn1,1% (inactive)
19,O=C(OCC#CCSc1nnc(-c2ccncc2)o1)c1cccs1,0% (inactive)
20,COc1ccc(S(=O)(=O)N(C)CC(=O)N2CCCCC2)cc1Cl,0% (inactive)

row,SMILES,inhibition
1,Cc1ccc2c(c1)C(O)(CC(=O)c1ccc3c(c1)OCO3)C(=O)N2 (stereo not given),0% (inactive)
2,CCN1CCN(C(=O)c2ccc3c(=O)n(C4CCCC4)c(=S)[nH]c3c2)CC1,0% (inactive)
3,Nc1nc2ccccc2n1C(=O)CCc1ccccc1,0% (inactive)
4,CCOc1ccccc1OCCn1nnc2ccccc21,4% (inactive)
5,CCOc1cc(C(=O)Nc2c3c(nn2C(C)(C)C)CS(=O)C3)cc(OCC)c1OCC (stereo not given),4% (inactive)
6,O=C(CC1CCS(=O)(=O)C1)Nc1ccc[nH]c1=O (stereo not given),2% (inactive)
7,CCN(CC)C(=O)Oc1ccc(NC(C)=O)cc1,0% (inactive)
8,CCOC(=O)c1c(C)n(C)c2ccc(OC)c(NC(=O)CCN3CCSCC3)c12,2% (inactive)
9,Cn1c(SCC(N)=O)nnc1C1CCN(C(=O)NCc2ccccc2)CC1,0% (inactive)
10,c1ccc(Cc2nnc3n2CCCCC3)cc1,6% (inactive)
11,O=C(COC(=O)c1ccccc1O)Nc1ccc(OC(F)F)cc1,0% (inactive)
12,COc1ccc(N2C(=O)CC(N3CCN(c4ccccc4F)CC3)C2=O)cc1 (stereo not given),0% (inactive)
13,CCSC1=NCN(CCCC(=O)O)CN1,0% (inactive)
14,C=CCn1c(SCn2nnc3ccccc3c2=O)nnc1-c1ccc(Br)cc1,2% (inactive)
15,Cc1cc(C)n(C(=O)CNC(=O)C2COc3ccccc3O2)n1 (stereo not given),1% (inactive)
16,Cc1ccc(S(=O)(=O)N2CCCC2C(=O)OCc2ccco2)cc1 (stereo not given),5% (inactive)
17,Cc1nc(CNS(=O)(=O)c2ccc3c(c2)OCCO3)cs1,0% (inactive)
18,O=C(CNC(=O)c1ccccc1C(=O)O)c1ccccc1,0% (inactive)
19,COCCn1c(CN(Cc2ccccc2)Cc2ccccc2)nc2c1c(=O)n(C)c(=O)n2C,0% (inactive)
20,O=C(c1ccco1)N1CCN(C(=O)C2CC(c3ccc(F)cc3)=NO2)CC1 (stereo not given),0% (inactive)
